Rows were chosen to be rich in hits. Some 4% of all compounds tested hit in one or more screens of this group.
S1P1 agonist = S1P1 (human) receptor agonism; S1P1 agonist cell-based reporter assay; activation, % at 4.5 µM; AID 1044; 16,000 compounds, 1.5% hits; P21453; in the data active means activation above about 80%
NOTCH agonist = agonists of NOTCH signaling. activation, % at 2.5 µM. AID 434982. 15,000 compounds, 0.4% hits. NOTCH signaling luciferase reporter cells, luminescence; in the data active means activation above about 2.2%
PME-1 Maybridge = inhibitors of human PME-1 in Maybridge library; Q9Y570; recombinant PME-1, FP-Rh probe fluorescence polarization; AID 2291; inhibition, % at 9 µM; 16,000 compounds, 0.5% hits; in the data active means inhibition above about 30%
Target sequence (Q9Y570 whole entry, looked up): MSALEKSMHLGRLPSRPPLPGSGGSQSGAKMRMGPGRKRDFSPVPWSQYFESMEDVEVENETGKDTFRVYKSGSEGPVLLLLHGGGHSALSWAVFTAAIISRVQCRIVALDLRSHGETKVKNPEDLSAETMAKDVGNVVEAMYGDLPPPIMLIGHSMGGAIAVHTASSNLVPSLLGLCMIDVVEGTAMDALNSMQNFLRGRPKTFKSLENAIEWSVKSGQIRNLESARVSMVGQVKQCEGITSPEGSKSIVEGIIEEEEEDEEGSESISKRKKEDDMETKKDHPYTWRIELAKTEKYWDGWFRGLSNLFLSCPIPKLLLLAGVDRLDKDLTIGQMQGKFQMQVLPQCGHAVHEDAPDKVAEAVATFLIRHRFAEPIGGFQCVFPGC
Nox1 inh = inhibitors of human NADPH oxidase 1 (Nox1) | HT29 cells, luminol chemiluminescence ROS | AID 1792 | Q9Y5S8 | 16,000 compounds, 0.81% hits | inhibition, % at 6.7 µM
OPRK1 antag MB = blocks the human kappa opioid receptor, Maybridge compounds; 16,000 compounds, 0.4% hits; OPRK1 cells, antagonist mode, fluorescence readout; inhibition, % at 9 µM; in the data active means inhibition above about 50%
luminol inh ctr = quenches luminol chemiluminescence in Nox1 counter-screen | 16,000 compounds, 0.4% hits | HRP/luminol/H2O2 chemiluminescence counterscreen | inhibition, % at 6.7 µM | AID 1823; further: reference of the scale not given here
The depositor's hits bear a star; / = no result shown. Unless noted, no stated cut-off is given here; in the data, active means inhibition above about 75%; inactive means the rest.

SMILES	S1P1 agonist	NOTCH agonist	PME-1 Maybridge	Nox1 inh	OPRK1 antag MB	luminol inh ctr
O=C1NNC(SCc2ccc(Br)cc2)=Nc2ccccc21	96*	-1	0	-30	0	1
CCn1nc(C)cc1-c1nnc(-c2ccccc2Cl)o1	23	0	4	-34	-7	-3
C[n+]1cccc(-c2n[nH]c(-c3ccccc3)n2)c1	110*	/	1	-20	8	3
COc1ccc(C(O)(c2ccccc2)C2CC2)cc1 (centres undefined)	1	0	-1	-38	-1	-1
O=C(CC(CC(=O)c1ccc(F)cc1)c1ccco1)c1ccc(F)cc1	0	0	-2	-32	0	0
Cc1cc(C(=O)NNC(=O)c2ccco2)nn1C(C)(C)C	0	-1	3	-47	-17	-1
Cc1nnsc1-c1nc(-c2ccc(F)cc2)cs1	10	0	-4	-49	5	3
COC(=O)c1cccc([N+](=O)[O-])c1C(=O)OC	-15	-2	0	-33	5	-2
COc1ccccc1NC(=O)NCCN1CCN(Cc2ccccc2)CC1	-11	-1	8	60	80*	3
Cc1noc(C)c1C(=O)N1CCN(c2ncc(C(F)(F)F)cc2Cl)CC1	-1	0	2	-13	11	-4
O=C1CS/C(=C/C(=O)c2cccs2)N1	2	0	0	7	13	4
CCOC(=O)C1CCCN(C(=O)c2ccc(OC)c(OC)c2)C1 (centres undefined)	1	0	6	4	13	-3
Cc1ccc(S(=O)(=O)n2nccc2-c2c(C)nc3ccccn23)cc1	88*	0	13	-11	-8	0
CCOC(=O)CCc1ccc2c(c1)NC(c1cccc([N+](=O)[O-])c1)O2 (centres undefined)	3	0	-7	96*	-13	33
Cc1onc(-c2c(Cl)cccc2Cl)c1NC(=O)N/N=C/c1cccc([N+](=O)[O-])c1	-33	0	4	19	10	-5
CNC(=S)NNC(=O)c1ccccn1	-2	/	1	87*	-3	53
C/C=C/C=N/NC(=O)N/N=C/C=C/C	-10	3.0*	3	5	24	-3
CCn1nc(C)cc1-c1nnc(SCc2ccc(C(F)(F)F)cc2)o1	97*	0	1	2	9	-4
CS(=O)(=O)c1nsc(S(C)(=O)=O)c1C(N)=O	11	-1	6	51	4	-5
OC1c2ccnn2[C@@H](O)c2ccnn21 (some centres undefined)	-4	0	-3	4	7	3
Cc1c(S(=O)(=O)C(C)C)c(N)n(Cc2cccnc2)c1C	-3	0	1	-28	10	5
COc1ccc(-c2cc(-c3ccc(OC)cc3)c3c(=O)n(C)c(=O)n(C)c3n2)cc1	81*	0	4	-59	9	4
COc1ccc(-c2nc(-c3cccc([N+](=O)[O-])c3)cs2)cc1	-4	3.3*	-3	0	-14	2
COC(=O)C1=C(Nc2ccccc2NS(=O)(=O)c2ccc(OC)cc2)CSC1	7	0	9	49	-2	29
Cc1cc(C(=O)NCc2ccc(N3CCN(C)CC3)cc2)no1	25	-1	5	-47	13	3
SMILES	S1P1 agonist	NOTCH agonist	PME-1 Maybridge	Nox1 inh	OPRK1 antag MB	luminol inh ctr
Cc1cc(C(=O)NNc2cc(C(F)(F)F)ccc2Cl)n(C(C)(C)C)n1	-15	-1	0	72	-3	2
O=[N+]([O-])c1ccc(N2CCN(c3ccc([N+](=O)[O-])cc3CO)CC2)c(CO)c1	82*	0	-1	-74	-3	5
CSc1nn(-c2ccccc2)cc1C(=O)Sc1cccs1	31	0	2	-6	-2	2
Cc1onc(-c2c(Cl)cccc2Cl)c1COC(=O)c1ccc([N+](=O)[O-])o1	3	-1	3	-5	16	0
CC(=O)OC(OC(C)=O)c1ccc(S(C)(=O)=O)cc1	-8	0	0	-1	14	-2
Clc1ccc(-c2nc(CN3CCOCC3)cs2)cc1	102*	0	7	-24	-13	3
Cc1ccc(-c2csc3ncnc(NCc4ccco4)c23)cc1	87*	0	2	-57	-4	-1
COC(=O)c1cnn(-c2ccc(Cl)cc2)c1C=Nc1ccc(C)cc1	-2	0	2	-61	3	-40
CCCCCCCCCCCC(=O)NN	8	0	11	23	26	-6
CC(C)(C)c1cc(C(=O)/C(C#N)=N/Nc2cccc(Cl)c2)no1	108*	0	9	13	1	-4
CN(C)c1ccc(-n2nnnc2SCC(=O)c2cc3ccccc3o2)cc1	-26	0	-1	-12	2	19
CCOC(=O)c1ccc(Oc2ccc(Cl)cc2Cl)c([N+](=O)[O-])c1	94*	-1	-3	29	-12	-1
CCOC(=O)[C@@H](N)CCSC	-1	0	6	15	52*	-3
O=c1c2cc([N+](=O)[O-])ccc2oc2ncccc12	-10	3.0*	3	5	-10	-2
COc1ccc(/C=C(\C#N)C(N)=S)cc1	109*	-1	4	-56	0	8
c1ccc(-c2cc3ncnc(NCc4ccc5c(c4)OCO5)c3s2)cc1	8	0	5	17	61*	0
COc1ccc(C(=O)C=C(C)C)c(O)c1O	6	0	2	76*	-21	41
CC(=O)Nc1ccc(OCc2ccc3ccccc3n2)cc1	-6	0	-2	-52	6	-1
CN(CCC#N)c1ccc(C=NCCCN=Cc2ccc(N(C)CCC#N)cc2)cc1	101*	0	4	-73	-11	2
CC(=O)NNC(=O)c1ccccn1	-8	0	6	15	25	-6
CC(C)(C)c1cc2nc(C(F)(F)F)cc(NNC(=O)Nc3ccc(OC(F)(F)F)cc3)n2n1	82*	1	-106	88*	3	7
c1csc(-c2nn[nH]n2)c1	5	2.9*	6	5	5	-8
N#Cc1c(N)nc2[nH]c(=S)[nH]c(=O)c2c1-c1ccc([N+](=O)[O-])cc1	7	-6	8	24	3	84*
CSc1nc(C)nc(N)c1C#N	-10	0	-1	-46	-10	2
CSc1nc(CSc2ccc(Cl)cc2)nc(C2CC2)c1C#N	-1	1	2	-8	11	-3
COC(=O)c1ccc([N+](=O)[O-])c(Oc2ccc(Cl)cc2Cl)c1	71	0	1	-52	-11	2
